Compound activity: PubChem BioAssay, Broad Institute
Tgondii IFNg – T. gondii growth inhibition under IFN-gamma; AID 1259416; activity change, negative = inhibition, % (concentration not given with the values); Toxoplasma gondii growth in IFN-gamma-treated host cells; stronger effect = lower value; 3.8% of 69,000 active; in the data active = activity change below about -70%, passing the limit was not always enough;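 also: host cells are HeLa cells infected with Toxoplasma gondii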
Starred values were filed as active, the others as inactive; i = inactive; ! = a repeat was not active. The sample as a whole holds a higher share of hits than the screen did.

SMILES | Tgondii IFNg
Cc1nc(-c2ccc(F)cc2)sc1-c1ccc(SCc2cccc(Cl)c2)nn1 | -45
COc1ccc(NC(=O)c2cccc(Cn3nc(C)c(Br)c3C)c2)cc1 | 55
NCC1CN(Cc2cnc(NCc3ccccc3)nc2)CCO1 (centres undefined) | 2
Cc1c2oc3c(C)ccc(C(=O)N[C@@H]4C(=O)N[C@H](C(C)C)C(=O)N5CCC[C@H]5C(=O)N(C)CC(=O)N(C)[C@@H](C(C)C)C(=O)O[C@@H]4C)c3nc-2c(C(=O)N[C@@H]2C(=O)N[C@H](C(C)C)C(=O)N3CCC[C@H]3C(=O)N(C)CC(=O)N(C)[C@@H](C(C)C)C(=O)O[C@@H]2C)c(N)c1=O | -82*
O=C1CC(Sc2ccc(Cl)cc2)C(=O)N1c1cc(F)c(Br)cc1F (centres undefined) | -85*
CCCCc1nnc(NC(=O)C2CC(=O)N(CCc3c[nH]c4ccc(C)cc34)C2)s1 (centres undefined) | -28
Cc1ncc(-c2ccccn2)c(C2CCC(CNC(=O)Cc3sc(C)nc3C)CC2)n1 (centres undefined) | 38
CCc1cccc(NS(=O)(=O)c2cc3c4c(c2)CCN4C(=O)CC3)c1 | -81*
Cc1ccc(NC(=O)Cn2c(=O)cc(C(=O)N3CCCCC3)c3ccccc32)c(C)c1 | 7
Cc1ccc(C)c(NC(=O)Cn2c(=O)cc(C(=O)N3CCCC3)c3ccccc32)c1 | 1
COC(=O)c1ccc(C(=O)OC)c(NC(=O)C(C)C)c1 | 6
COc1cc(OC)nc(/C=C/c2ccccc2)n1 | -13
Cc1cnn(Cc2nc(-c3ccc(NC(=O)c4cccc(C#N)c4)cc3)oc2C)c1 | -50
CCOc1ccccc1NC(=O)c1nnn(Cc2nc(-c3cccc(OC)c3OC)oc2C)c1C | -79*
Cc1cc(C)nc(SCc2ccc(C(=O)Nc3nccs3)cc2)n1 | -88*
CCOC1C2CCC1N(S(=O)(=O)c1ccc(C)cc1)CCO2 (centres undefined) | 5
O=C(Nc1ccccc1Sc1c(Cl)cncc1Cl)c1cccs1 | -68
CCc1ccccc1NC(=O)N1CCCn2nnc(CN3CCCCC3)c2C1 | -14
CCc1cc(CN(C)C(=O)CN2C(=O)NC(=O)C2(C)C)on1 | -1
COc1ccc(C(=O)NCCc2csc(-c3ccccc3)n2)cc1OC | i
CCCCOc1ccc(S(=O)(=O)N(Cc2ccccc2)Cc2ccccc2)cc1 | -27
O=C(Cn1c(=O)ccc2cc(S(=O)(=O)N3CCCC3)ccc21)NC1CC1 | 10
c1ccc(-n2cccc2CN2CCc3[nH]cnc3C2c2cccnc2)nc1 (centres undefined) | 0
NC(=S)N=Nc1c(O)n(Cc2ccccc2)c2ccccc12 | -103*
Cc1nnsc1C(=O)OCCN(C)c1ccc(C#N)cn1 | -4
SMILES | Tgondii IFNg
COc1ccc(-c2nnc(-c3nc(NCc4cccc(Cl)c4)c4ccccc4n3)o2)cc1 | 363
Cc1nc2n(Cc3ccccc3)c3ccccc3n2c1C(=S)Nc1ccccc1 | -114*
COc1ccc(S(=O)(=O)N2CC3(CN(C(=O)CN(C)C)[C@@H](CO)c4c3c3ccc(OC)cc3n4C)C2)cc1 | -28
Cn1ccnc1CN(C(=O)c1ccc(C#CC(C)(C)O)o1)C1CC1 | 45
COc1cccc(NC(=O)CC2NCCNC2=O)c1 (centres undefined) | 46
c1csc(-c2nc(N3CCCCC3)ncc2-c2ccncc2)c1 | -98*
O=C1c2cccc3cccc(c23)C(=O)N1c1ccc2ncccc2c1 | -36
CCN(CC)CCNC(=O)c1ccc(N)cc1 | 13
S=C(NCCc1ccccn1)NC1CC2CCC1C2 (centres undefined) | 62
CCc1ccccc1NC(=O)c1nnn(Cc2nc(-c3ccc(OC)cc3OC)oc2C)c1C | -37
COc1ccc(C(=O)N2CCC(c3ccc(C(=O)N4CCOCC4)cn3)CC2)cn1 | -1
Cc1cc(C(=O)N2C[C@H]3C[C@@H]4[C@@](C2)(CN(CC(C)C)S4(=O)=O)O3)no1 | 3
Nc1cccc2nc3ccccc3cc12 | -99*
CCN1C(=O)CCc2cc(NC(=O)c3ccc(F)cc3)ccc21 | -26
COc1ccc(-c2cn3cc(C)ccc3n2)cc1 | 317
CN1CCN(c2ccc(OC(F)(F)F)c(Nc3ncc4c(n3)-c3c(c(C(N)=O)nn3CCO)CC4)c2)CC1 | -81*
Cc1cc(F)ccc1S(=O)(=O)NCCc1sc(-c2ccc(Cl)cc2)nc1C | 362
CC1=NN(C2CCS(=O)(=O)C2)C(=O)C1(Sc1ccccc1)Sc1ccccc1 (centres undefined) | -93*
Cc1[nH]c(/C=C2\C(=O)Nc3ccc(S(=O)(=O)N(C)c4cccc(Cl)c4)cc32)c(C)c1C(=O)N1CCN(C)CC1 | -64
CCN1c2cc(C)ccc2-n2cccc2C12CCN(C(=O)Nc1ccc(Cl)cc1)CC2 | 252
